Our source for the inhibition values is PubChem BioAssay AID588405 (Sanford-Burnham Center for Chemical Genomics, 2011).

Structures are written as SMILES. Out of some 360,000 compounds screened, about 6,200 (1.7%) were called active. The full list was thinned out, with actives kept by preference. Unmarked numbers belong to inactive results.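 Rule for the calls: active = inhibition of at least 50% at 20 µM; inactive = the rest.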

For orientation: inhibition means the relative decrease from the control value, in per cent.

This assay is described as follows: Peg3 promoter-driven luciferase inhibitors, primary screen, cell-based, HeLa, luciferase luminescence (AID 588405). The following applies: HeLa PEG-Prom luciferase reporter, overnight, at 20 µM, active compounds read high. (In general: Reporter assays use an easily measured gene product as a stand-in for the process of interest.)
For `COc1ccc(C(=O)Nc2ccccc2C(=O)N/N=C/c2ccc(O)c(OC)c2)cc1`, the inhibition is 83.7% (active).

Take `COc1ccc(C(=O)/C=C/Nc2ccccn2)cc1`: the inhibition is 63% (active).

`CCc1nc2c(OCc3ccc(Cl)cc3Cl)cccn2c1N(C)C(=O)C(C)C`: the inhibition was 14.2%.

Turning to `CCOC(=O)C1=C(C)N(C[C@@H]2CC[C@@H](Cc3ccc(-c4ccccc4)cc3)O2)C(=O)NC1c1ccc([N+](=O)[O-])cc1` (some centres not stated), the inhibition was 15.2%.

With `COc1cc(NC(=O)c2[nH]cnc2C(N)=O)cc(C(=O)Nc2cccc(C(F)(F)F)c2)c1`, the inhibition was 101% (active).

Take `O=C1CCNCCN1[C@H](CO)Cc1ccccc1`: the inhibition was 3.53%.

For the compound `OC[C@H]1O[C@@H](c2nc(-c3nc(-c4ccc(F)cc4)no3)cs2)[C@H](O)[C@@H](O)[C@H]1O`, the inhibition was -42.8%.

`O=C(CN1C(=O)c2ccccc2S1(=O)=O)N1CCc2ccccc21`: the inhibition is 94.5% (active).

For `CCCc1cc(=O)n2[nH]c(C)c(-c3ccc(Cl)cc3)c2n1`, the inhibition was 61.5% (active).

Consider `CCCS(=O)(=O)NC(=O)C1(C)CCN(C(=O)c2sccc2C)C1` (configuration not stated), for which the inhibition was -4.46%.

As for `CS(=O)(=O)c1cccc(-c2ccc3nncn3c2)c1`, the inhibition was -2.9%.

As for `Nc1nc2c(ncn2[C@@H]2O[C@H](CNS(=O)(=O)N3CCc4ccccc4C3)[C@@H](O)[C@H]2O)c(=O)[nH]1`, the inhibition was 5.67%.

On to `CCC(=O)N1CCCC1(C)C(=O)Nc1ccc2c(c1)CCN2C(C)=O` (configuration not stated), for which the inhibition was 4.54%.

With `COc1ccc(OC)c(Cc2cnc3nc(N)nc(N)c3c2C)c1`, the inhibition was 54.3% (active).

For `CN1CCC(OC(=O)COc2ccc(Cl)cc2Cl)CC1`, the inhibition was 3.36%.

In the case of `CC1(C(=O)NS(=O)(=O)c2ccc(C#N)cc2)CCN1C(=O)c1ccc(C2CCCCC2)cc1` (configuration not stated), the inhibition is -8.94%.

As for `COc1ccc2sc(-c3ccccc3OC)c(-c3ccc(OCCN4CCCC4)cc3)c2c1`, the inhibition was 34.9%.

Consider `O=C(Nc1cccc(-c2cccc(Cl)c2)c1)C1CCN(C2CCC2)CC1`, for which the inhibition was 53.2% (active).

Regarding `COc1ccc(CCNC(=O)c2ccc(CS(=O)(=O)c3ccc(Br)cc3)o2)cc1OC`, the inhibition is 32.6%.

As to `CC(=O)Nc1ccc(C=Cc2ccc([N+](=O)[O-])cc2)cc1`, the inhibition was -310%.

`CCOC(=O)[C@H]1Nc2ccc(Cl)cc2[C@@H]2[C@H]1C1CC(c3ccccc31)N2C(=O)OCc1ccccc1` (some centres not stated): the inhibition is 26.4%.

As for `CC=CCn1c(SCCCc2ccccc2)nc2c1c(=O)[nH]c(=O)n2C`, the inhibition is 0.45%.

Take `CCN1CCCC1CNC(=O)c1cc2cc(OC)c(OC)cc2[nH]1` (configuration not stated): the inhibition was 18%.

`COc1cccc(NC(=O)C2(C)CCN2Cc2ccccc2Cl)c1` (configuration not stated): the inhibition is 12.9%.

As for `Nc1cccc(S(=O)(=O)Nc2ccc(SC(F)F)cc2)c1`, the inhibition was 8.83%.

`Cc1ccccc1CN1C(=O)c2ccccc2Sc2ccc(C(=O)NCCCN3CCOCC3)cc21`: the inhibition is 26.3%.

Turning to `CCc1ccc(-c2cc3c(=O)n(CC(=O)NCCCN4CCN(Cc5ccccc5)CC4)nc(C)n3n2)cc1`, the inhibition was 105% (active).

For `CS/C(=C\C(=O)c1ccco1)Nc1ccccc1Cl`, the inhibition was -49.5%.

In the case of `COc1ccc(S(=O)(=O)N2CCCCC2c2cc(C(=O)NCc3ccc(F)cc3)no2)cc1` (configuration not stated), the inhibition was 15.3%.

`CN(C(=O)CCN1C(=O)/C(=C/c2ccccc2F)SC1=S)C1CCS(=O)(=O)C1` (configuration not stated): the inhibition was 6.96%.

For the compound `CSc1ccc(C(=O)C2CCCN(C(=O)c3ccc(C)nc3)C2)cc1` (configuration not stated), the inhibition was 1.04%.

Take `COc1ccccc1CNC(=O)c1cc(-c2cc(F)ccc2OC)n[nH]1`: the inhibition was 0.22%.

Turning to `CCOC(=O)C1=CCC2C(=O)N(Cc3ccccc3)C(=O)C12` (configuration not stated), the inhibition was -14.8%.

Turning to `Cc1nc2ccccc2nc1CC(O)(c1ccccc1)c1ccccc1`, the inhibition is -1.32%.

As for `FC(F)(F)Oc1ccccc1C(c1nnnn1C1CCCCC1)N1CCN(C/C=C/c2ccccc2)CC1` (configuration not stated), the inhibition was -12.9%.

`COc1ccc(-c2n[nH]c3c2CN(C(=O)c2ccc(F)cc2)CC3)cc1`: the inhibition is -4.89%.

Take `O=C(Cc1ccc(-n2c(=O)[nH]c3ccccc3c2=O)cc1)N1CCN(c2cccc(Cl)c2)CC1`: the inhibition is 9.68%.

Take `COc1cc(C(O)c2nc(-c3cccc(C(=O)O)c3)cs2)ccc1F` (configuration not stated): the inhibition is -37.1%.

Take `O=C1c2ccccc2C2=Nc3ccccc3SC(c3ccccc3F)C12` (configuration not stated): the inhibition is 50.8% (active).

For `CCN1CCCC1CNC(=O)c1ccc2c(c1)NC(=O)/C(=C\c1ccccc1F)S2` (configuration not stated), the inhibition is 56.9% (active).

As for `O=C(CC[C@H]1O[C@@H](n2ccc(=O)[nH]c2=O)[C@H](O)[C@@H]1O)N[C@H](Cc1ccccc1)C(=O)NCCCN1CCCC1=O`, the inhibition is -0.27%.

For the compound `COc1cccc(C(NC(C)=O)c2nc(-c3ccccc3OC)cs2)c1` (configuration not stated), the inhibition is -8.65%.

In the case of `NS(=O)(=O)c1ccc(CNC(=O)c2cccc(S(=O)(=O)N3CCc4ccccc43)c2)cc1`, the inhibition was 23.1%.

As for `O=C(NCc1ccncc1)c1ccc(NS(=O)(=O)c2cccc([N+](=O)[O-])c2)cc1`, the inhibition was -13.3%.

In the case of `CCOc1ccc(CCN2C(=S)N([C@@H](CC(C)C)CN3CCC[C@@H]3CN3C(=S)NC[C@@H]3Cc3ccc(O)cc3)C[C@@H]2CC(C)C)cc1`, the inhibition was 14.2%.

Turning to `Cc1ccc(-c2cnc(C(O)c3cc(Cl)cc(Cl)c3)[nH]2)cc1` (configuration not stated), the inhibition was 37.2%.

Regarding `COc1ccc(Nc2ncnc3ccc(Br)cc23)c(OC)c1`, the inhibition was 88.1% (active).

With `COc1cccc(/C=C2\SC(=S)N(CCCC(=O)N3CCOCC3)C2=O)c1`, the inhibition is -13.7%.

For `O=C(NCc1ccccc1Cl)c1csc([C@@H]2O[C@H](CO)[C@@H](O)[C@H]2O)n1`, the inhibition is 9.43%.

Consider `CC1CCCN(C(=O)CN2C(=O)c3ccccc3S2(=O)=O)C1` (configuration not stated), for which the inhibition was -95%.

For the compound `CCOC(=O)c1cn(CC)c2cc(F)c(F)cc2c1=O`, the inhibition is -7.48%.

Regarding `CCOc1cc(-c2conc2N)cc(OCC)c1OCC`, the inhibition is 10.1%.

As for `CCc1nc2c(OCC(=O)C(C)(C)C)cccn2c1N(C)C(=O)c1ccccc1F`, the inhibition is -3.25%.

`Cc1cccc(-n2ncc3c(=O)[nH]c(SCC(=O)Nc4cc(C)on4)nc32)c1`: the inhibition is 15.5%.

Take `CCOP(=O)(OCC)C(Cc1ccccc1)N=C(c1ccccc1)c1ccccc1` (configuration not stated): the inhibition was 41.3%.

In the case of `O=C1N=C2SCCN2/C1=C\c1c(Cl)cccc1Cl`, the inhibition is 2.52%.

For the compound `CCc1ccc(-n2c(SCc3cc(=O)n4cc(Br)ccc4n3)nc3[nH]ncc3c2=O)cc1`, the inhibition was 54.1% (active).

`CN1OC[C@@H]2CN(C(=O)C(C)(C)C)[C@H](c3ccc(-n4ccnc4)cc3)C[C@@H]21`: the inhibition is -4.85%.

Take `OC(c1cc(Cl)cc(Cl)c1)c1ncc(-c2ccccc2C(F)(F)F)[nH]1` (configuration not stated): the inhibition is 35.8%.

`Cc1ccc(SCC(=O)N2CCN(c3ccc(F)cc3)CC2)cc1`: the inhibition was 8.76%.

Regarding `COC(=O)c1c(NC(=O)COc2ccc(Cl)cc2Cl)sc2c1CC(C)(C)NC2(C)C`, the inhibition is 92.3% (active).

On to `O=C(C[C@H]1C[C@H](C(=O)N2CCOCC2)[C@@]2(CCC3CCCC3)c3[nH]c4ccc(Cl)cc4c3CCN2C1=O)NCc1ccco1`, for which the inhibition was 61.1% (active).

On to `CC(C)Nc1ncnc2c1ncn2[C@H]1CN(Cc2ccncc2)C[C@@H](CO)O1`, for which the inhibition was -7.45%.

Consider `CCCNC(=O)c1cc(C2CCCCN2C(=O)OC)on1` (configuration not stated), for which the inhibition was 8.59%.

Turning to `Cc1nnsc1S(=O)(=O)Cc1ccccc1Cl`, the inhibition is 14.5%.

Take `CC1CN(C(=O)CCC(=O)NCCCN2CCC(Cc3ccccc3)CC2)c2cc(Cl)ccc2O1` (configuration not stated): the inhibition was 102% (active).

For the compound `Cc1cccn2c(=O)c3cc(C(=O)NC4CCCCC4)sc3nc12`, the inhibition was -45%.

On to `Cc1nccn1-c1ccc(NC(=O)[C@H]2O[C@@H](n3cnc4c(N)ncnc43)[C@H](O)[C@@H]2O)cc1`, for which the inhibition is 7.92%.

For the compound `O=[N+]([O-])c1ccc(CN2CC(N3CC=CC3)CS2(=O)=O)cc1` (configuration not stated), the inhibition was -12%.

Consider `Cc1ccccc1S(=O)(=O)NC(=O)C1(C)CCN1C(=O)C1(c2ccc(Cl)cc2)CC1` (configuration not stated), for which the inhibition was 15.9%.

As for `O=C(N/N=C\c1cccnc1)c1cc(-c2ccccc2)nc2c(Cl)cccc12`, the inhibition is 32.6%.

`CN1CCN(C2Cc3ccc(Cl)cc3Sc3ccc(F)cc32)CC1` (configuration not stated): the inhibition is 76% (active).

`CC(C)(C)N1C(=O)c2c(C(=O)OCc3ccccc3)[nH]c(-c3ccccc3)c2C1=O`: the inhibition was 24.2%.

Regarding `CS(=O)(=O)N1CCCCC1c1cc(C(=O)NCc2ccccc2)no1` (configuration not stated), the inhibition is -14.8%.

With `CCc1nc2c(OCCC3CCCCC3)cccn2c1N(C)C(=O)c1ccco1`, the inhibition was 5.45%.

As for `CC(C)(O)C#Cc1ccc(CN2CCC(CO)(CCc3ccccc3)CC2)cc1`, the inhibition is 1.12%.

With `Cc1cc(Br)ccc1NC(=O)c1sc2ncn(CC(=O)N3CCN(c4ccccn4)CC3)c(=O)c2c1C`, the inhibition is 1.76%.

On to `CC1(c2cccc([N+](=O)[O-])c2)CC(C)(C)N(C(=O)c2ccccc2)c2ccccc21` (configuration not stated), for which the inhibition is 34.9%.

Turning to `CCOC(=O)C1(C)CCCN(C(=O)c2ccc(N(C)C)cc2)C1` (configuration not stated), the inhibition was 0.13%.

As to `COc1ccc(/C(C)=N/NC(=O)CCC(=O)Nc2ccc(Cl)cc2Cl)c(OC)c1`, the inhibition is -11.2%.

In the case of `CCOC(=O)CCCNC(=O)CN1C(=O)NC(CCc2ccccc2)C1=O` (configuration not stated), the inhibition was 1.97%.

Take `CCN(CC)CCN(C(=O)c1cc(Cl)sc1Cl)c1nc2cc3c(cc2s1)OCO3`: the inhibition is -57.9%.

Take `CCS(=O)(=O)N1CCC(C(=O)N2CCN(c3ccccc3)CC2)CC1`: the inhibition is -2.59%.

Take `Cc1nc2c(-c3ccccc3)c(C)[nH]n2c(=O)c1Cl`: the inhibition is 13.1%.

In the case of `CS(=O)(=O)/C(C#N)=C/c1cccn1S(=O)(=O)c1ccc([N+](=O)[O-])cc1`, the inhibition was -17.4%.

For the compound `C#CCCOC(=O)N1C2=NC(C(=O)OC)=C(C(=O)OC)[C@@H]3N(C)c4ccc(OC)cc4[C@]23C[C@H]1C(=O)OC`, the inhibition was -3.24%.

As for `COc1ccc2c(c1)c(=Cc1ccc(N(C)C)cc1)c1cc(-c3ccccc3)[n+](C)n12`, the inhibition was 104% (active).
